Assay results taken from PubChem BioAssay AID977606 (Broad Institute, 2014).
The campaign covered roughly 1,500 compounds. About 430 (29%) were called active. Only a sample is shown. Entries with a potency or affinity are not part of this list. Values without a mark were called inactive. The rule behind the calls is not given here.

assay: insulin secretion activators without glucose, dose response, counter-screen for glucose-dependent insulin secretion activators, cell-based, INS-1E, Gaussia luciferase, luminescence, cherry-pick (AID 977606); details: INS-1E Gaussia luciferase insulin secretion, no glucose, 100% = twice neutral-control luminescence; series mostly up to 35 µM; activation: at the top concentration;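 note: 0% = median of neutral control wells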

SMILES	activation
O=C(NCc1ccccc1)C(c1ccncc1)n1c(=O)c(-c2ccccc2)nc2ccccc21 (stereo not given)	28.8%
CN1CCC(N(C)S(=O)(=O)c2ccc(NC(=O)COc3cccc(Cl)c3)cc2)CC1	-23.8%
O=C(COc1ccccc1)Nc1ccccc1C(=O)NC1CC1	-7.06%
N#CC1=C(N)Oc2n[nH]c(-c3ccc(F)cc3)c2C1c1cccnc1 (stereo not given)	2.56%
COc1ccc(CCNS(=O)(=O)c2cn(C)cn2)cc1OC	-16.4%
NC1=NC[C@H](Cc2ccccc2)N1CCCCC1CCCCC1	114%
CN=C1c2ccccc2CN1c1cccc(C(=O)OC)c1	-4.38%
Cc1ccc(S(=O)(=O)/N=C2\CN(C)C(=O)N2C)cc1	-12.3%
CSc1ccc(/C=N/N(C)S(=O)(=O)c2ccc(C)cc2)cc1	-4.63%
Cc1cc(Br)ccc1NC(=O)CN(C)C(=O)C1CSC2(C)CCC(=O)N12 (stereo not given)	9.16%
Cc1ccc(NC2c3ncccc3C(=O)N2C2CCCCC2)cc1 (stereo not given)	17.3%
CCSc1nnc(-c2cccnc2)n1-c1ccc(C)c(Cl)c1	5.24%
COc1ccc(CCNC(=O)CCc2nc3ccccc3[nH]2)cc1OC	5.63%
Cc1ccc(-c2cc(C(=O)Nc3nn[nH]n3)c3ccccc3n2)c(C)c1	-0.923%
Cc1ccc(-c2nnc3sc(-c4ccncc4)nn23)cc1	27.7%
O=c1c2[nH]cnc2n(-c2ccc(F)cc2)c(=O)n1Cc1ccccc1	10.5%
COc1ccc(S(=O)(=O)NC2CCCCC2)cc1C	20.3%
Cc1cc(C(=O)NC(C)CCC(C)C)c2ccccc2n1 (stereo not given)	13.7%
O=C(Nc1ccccc1C(=O)N/N=C/c1ccccc1)c1ccco1	-6.08%
CONc1nc(NC(C)(C)C)nc(OCC#N)n1	-9.96%
COc1ccc(CCN(C)C(=O)c2oc3ccccc3c2C)cc1OC	-10.6%
COc1ccc2oc(C(=O)Nc3nnc(C)s3)c(C)c2c1	-19.6%

SMILES	activation
Cc1ccc(S(=O)(=O)N(CC(=O)Nc2ccc(C)cc2C)C(=O)N2CCN(C)CC2)cc1	7.3%
CCC(c1nnnn1-c1ccc2c(c1)OCCO2)N1CCc2ccccc2C1 (stereo not given)	-4.74%
CCOc1cc(CNc2cccc3[nH]c(C)nc23)ccc1OC	-6.58%
CCOC(=O)c1cnc2ccc(OCC)cc2c1N1CCN(c2ccccc2)CC1	4.79%
O=C(Nc1cccnc1)c1cnn2c(C(F)F)cc(C3CC3)nc12	-8.04%
C[C@H]1CN([C@@H](C)CO)C(=O)c2ccccc2-c2ccccc2CO[C@@H]1CN(C)Cc1ccc(Cl)c(Cl)c1	33.1%
C[C@@H]1CN([C@H](C)CO)S(=O)(=O)c2ccc(-c3ccc(C#N)cc3)cc2O[C@H]1CN(C)C	0.541%
C[C@@H]1CN([C@H](C)CO)C(=O)c2cc(C#CCN(C)C)cnc2O[C@H]1CN(C)S(=O)(=O)c1cn(C)cn1	6.63%
C[C@H]1CN([C@@H](C)CO)C(=O)c2ccccc2-c2ccccc2CO[C@@H]1CN(C)Cc1cccc(C(F)(F)F)c1	1.11%
C[C@@H]1CN([C@H](C)CO)C(=O)Cc2cc(NC(=O)CCCN(C)C)ccc2O[C@H]1CN(C)Cc1ccc(-c2ccccc2)cc1	36.9%
C[C@@H]1CN([C@@H](C)CO)C(=O)CCCn2nncc2CO[C@H]1CN(C)Cc1ccccc1	6.88%
C[C@@H]1CN([C@@H](C)CO)C(=O)c2cccc(NC(=O)Nc3ccc(C(F)(F)F)cc3)c2O[C@H]1CN(C)Cc1ccc(Cl)c(Cl)c1	29.3%
Cc1cccc(C)c1-n1nnnc1C1(C)CCC(=O)N1Cc1cccs1 (stereo not given)	-13%
Cc1ccc(-n2ncc3c2CC(C)(C)CC3NC(=O)CCCN2CCCC2=O)cc1 (stereo not given)	-13.3%
CCN(CC)CCn1c(=N)n(CC(O)COc2ccccc2)c2ccccc21 (stereo not given)	-12.7%
COCCNc1nc(Oc2cncc(Cl)c2)c2sccc2n1	9.21%
Cc1ccc(C)c(S(=O)(=O)Nc2ccc(C(=O)N3CCC3)cc2)c1	10.9%
N#Cc1cccnc1Nc1cccc(Cl)c1	0.724%
Cc1nc2ccccc2c(=O)n1/N=C/c1ccc(N(C)C)cc1	-0.341%
Cc1noc(C)c1NC(=O)N(C)C[C@H]1Oc2c(NC(=O)C3CCCCC3)cccc2C(=O)N([C@H](C)CO)C[C@@H]1C	-7.5%
C[C@@H]1CN([C@H](C)CO)C(=O)c2cc(C#CCc3ccccc3)cnc2O[C@H]1CN(C)C(=O)C1CCC1	23.1%
CN(C(=O)COC(=O)c1cccs1)c1ccccc1	-7.76%

SMILES	activation
CCOC(=O)c1sc(NC(C)=O)nc1-c1ccccc1	-5.44%
O=C(O)C(Cc1ccc(O)cc1)N1C(=O)c2ccccc2C1=O (stereo not given)	-3.37%
CCOc1ccccc1Nc1cc2n(c(=O)n1)CCc1cc(OC)c(OC)cc1-2	-4.8%
COC(=O)c1cccc(-n2c(=O)n(Cc3ccccc3)c(=O)c3[nH]cnc32)c1C	0.767%
O=C(O)c1ccc(S(=O)(=O)N2CCC3(CC2)CC(=O)c2ccccc2O3)cc1	-15%
CCOC(=O)c1c(C)[nH]c(C(=O)COC(=O)c2cnccn2)c1C	14%
CCOc1ncccc1C(=O)Nc1ccc(S(=O)(=O)Nc2nc(C)cc(C)n2)cc1	-2.86%
COc1ccc(N/C=C/C(=O)c2ccc(Cl)cc2)cc1	48.8%
COc1cc2ccc(CC(=O)O)cc2cc1OC	3.11%
C[C@H](O)[C@@H]1CN2CCc3ccc(-c4ccc5c(c4)OCO5)cc3[C@@H]2C[C@@H]1N(C)C(=O)c1cccc(Cl)c1	-6.37%
CC(O)c1nc2ccc(Cc3ccc4nc(C(C)O)[nH]c4c3)cc2[nH]1 (stereo not given)	6.67%
O=C(Cc1csc(NC(=O)c2ccccc2)n1)NO	4.16%
Cc1ccc(-c2csc(NC(=O)CCCc3cccs3)n2)cc1	-13.3%
CCc1c(C(=O)Nc2ccc(C)c(C)c2)[nH]c(C)c1C(C)=O	-2.69%
CC(=O)Nc1ccc(-c2ccnc3c2CC(C)(C(=O)Nc2cccc(OC(F)(F)F)c2)O3)cc1 (stereo not given)	-18%
CCSc1ncnc2c(C#N)c3n(c12)CCCCC3	-23.6%
CN1CCCC1CCNC1C2CC3CC(C2)CC1C3 (stereo not given)	10.6%
Cc1c(C(=O)N(C)CCc2cnn(C)c2)oc2c(F)cccc12	-6.35%
COC(=O)C[C@@H]1OC[C@H](C(C)C)N1S(=O)(=O)c1ccc(C)cc1	-4.61%
Cc1ccc(-n2nc3c(c2NC(=O)C2CC2)CS(=O)(=O)C3)cc1	-70.2%
CCc1cc(=O)oc2c(CNCc3ccc(OC)cc3OC)c(O)c(Cl)cc12	3.11%
